The text below walks through data of PubChem BioAssay (EPA / NIEHS).

Each structure is given as a SMILES string. Where “and” joins values, the source holds several entries; their conditions need not be identical. Equal entries are not always repeated. Calls of active or inactive are those of the source. The calls were made as follows: active = hit-call score of the fitted dose curve at least 0.9, where 1 is the maximum; inactive = score below 0.9.

Read-out in this assay: Interleukin-8 (IL8), CXCL8 (gene 3576)
Description: BSK_KF3CT_IL8: BioMAP Diversity Plus: KF3CT Assay for Interleukin-8 (IL8) Biomarker Activity (AID 2284254). As to conditions: primary human keratinocytes with fibroblasts. On the procedure:
BSK_KF3CT is a cell-based, multiplexed-readout assay that uses keratinocytes and foreskin fibroblasts, a human skin primary cell co-culture, with measurements taken at 24 hours after chemical dosing in a 96-well plate.BSK_KF3CT_IL8 is an assay component measured in the BSK_KF3CT assay. It measures IL-8 antibody related to regulation of gene expression using ELISA technology.Data from the assay component BSK_KF3CT_IL8 was analyzed at the endpoint, BSK_KF3CT_IL8, in the positive analysis fitting direction relative to DMSO as the negative control and baseline of activity. Using a type of binding reporter, gain or loss-of-signal activity can be used to understand protein changes. To generalize the intended target to other relatable targets, this assay endpoint is annotated to the 'cytokine' intended target family, where the subfamily is 'interleukins'.
The levels of cell surface (or secreted, indicated by the prefix "s") biomarker endpoints were measured by ELISA. Overt cytotoxicity to cells in confluent adherent cultures (all systems other than the BT system) was assessed by measuring total protein levels using sulforhodamine B (SRB) staining in parallel cultures at the time of biomarker measurements, indicated as SRB endpoints. For proliferation assays for adherent cell types, individual cell types are cultured at sub-confluence and relative cell numbers quantified by SRB staining at time points optimized for each system (48 h: 3C and CASM3C systems; 72 h: BT and HDF3CGF systems; 96 h: SAg system). SRB was performed by staining cells with 0.1% SRB after fixation with 10% TCA and reading wells at 560 nm.Viability and proliferation of PBMC (T cells) was quantified by Alamar Blue reduction for the SAg and BT systems. For PBMC viability (referred to as PBMC Cytotoxicity within the assay endpoint names), cells were plated (75,000/well in a 96-well plate) and then chemical samples added for 1 h before addition of activators, SEB and TSST-1 (20 ng/mL final concentration each). Cells were incubated for 90 h. Then, Alamar Blue (20 uL/well) (Invitrogen, Cat DAL1100) was added for 6 h, and the plates were read with a fluorescence microplate reader at 546/580 nm (excitation/emission). For PBMC proliferation, cells were plated and activated as above but incubated for only 16 h prior to addition of Alamar Blue. Plates were read after 6 h.
For `CCC[Si](OC(C)=O)(OC(C)=O)OC(C)=O`, the result was inactive. Still for that read-out and setting: the result for `CC[N+](CC)(CC(=O)Nc1c(C)cccc1C)Cc1ccccc1` (tested in a mixture with another compound) reads “inactive”.

`Cc1c(C(N)=O)cc([N+](=O)[O-])cc1[N+](=O)[O-]`: the result was inactive. Take `CCCCC(CC)COC(=O)C=Cc1ccc(OC)cc1` (configuration not stated): the outcome was inactive. Still for that read-out and setting: the same measure for `CC(C)C1OCCN1CCOC(=O)NCCCCCCNC(=O)OCCN1CCOC1C(C)C` (configuration not stated): “inactive”; for `COc1ccccc1Oc1c(NS(=O)(=O)c2ccc(C(C)(C)C)cc2)nc(-c2ncccn2)nc1OCCO`: “inactive”; for `COc1ccc(C(=O)c2ccccc2O)c(O)c1`: “inactive”.

For the compound `OC(C(F)(F)F)(C(F)(F)F)C(O)(C(F)(F)F)C(F)(F)F`, the outcome was inactive.

Consider `C1CN(CCOCCN2CCOCC2)CCO1`, for which the result was inactive. As for `CN(C)Cc1cc(C(C)(C)C)c(O)c(C(C)(C)C)c1`, the outcome was inactive. As for `COc1cc(CNC(=O)CCCC/C=C/C(C)C)ccc1O`, the outcome was inactive. The AC50 is the concentration giving half of the maximal activity seen. Regarding `O=[N+]([O-])c1cc(S(=O)(=O)Nc2ccccc2)ccc1Nc1ccccc1`, the AC50 is 15.3 µM (active) and 10.8 µM (active).
